Measurements reported in the supplement of paper PMC10127200.
Structures can show the parent of a compound that is named as a salt.

What was measured:
Assay in all cases: Euclidean distance of Cell Painting phenotypic profile (signed KS, 77 features) to DMSO centroid (dimensionless distance); 5 or 10 uM (library dependent); higher = stronger phenotypic change vs DMSO (phenoactivity)
Conditions in all cases: 48 h
786-O = tested on: 786-O
Summary of the method: (§1)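 Phenoactivity is computed as Euclidean distance to the median vehicle profile. The profiles, drawn from 77 Harmony features scored as signed Kolmogorov-Smirnov statistics versus same-plate vehicle wells, were corrected for plate position, correlation-weighted and replicate-averaged at the top dose. Stained cells were imaged confocally at 20X (9 fields/well) after 48 h with library compounds at 10 or 5 uM, 0.1% DMSO final, in five cancer lines and a healthy fibroblast line.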

A549 = tested on: A549
Summary of the method: as §1

DU145 = tested on: DU145
Summary of the method: as §1

FB = tested on: FB
Summary of the method: as §1

HEPG2 = tested on: HEPG2
Summary of the method: as §1

OVCAR4 = tested on: OVCAR4
Summary of the method: as §1

Structure (SMILES) | Euclidean distance (786-O) | Euclidean distance (A549) | Euclidean distance (DU145) | Euclidean distance (FB) | Euclidean distance (HEPG2) | Euclidean distance (OVCAR4)
NC(=NCCCCCCN=C(N)N=C(N)Nc1ccc(Cl)cc1)N=C(N)Nc1ccc(Cl)cc1 [Chlorhexidine?2HCl] | 2.98 | 3.13 | 2.18 | 1.67 | 2.59 | 2.56
CCCCCCCCCCCC(=O)O [Lauric Acid] | 1.1 | 0.784 | 1.21 | 1.34 | 0.884 | 0.985
COc1cc2ncnc(Nc3cccc(Cl)c3F)c2cc1OC(=O)N1CCN(C)C[C@H]1C | 1.15 | 2.05 | 1.72 | 1.4 | 0.691 | 1.33
O=C(O)[C@H]1O[C@@H](Oc2cc3oc(-c4ccccc4)cc(=O)c3c(O)c2O)[C@H](O)[C@@H](O)[C@@H]1O [Baicalin] | 1.89 | 0.742 | 1.25 | 1.48 | 0.763 | 1.22
CN1CCc2c(c3ccccc3n2Cc2ccc(C(=O)NO)cc2)C1 [Tubastatin A HCl] | 0.602 | 0.832 | 0.783 | 1.34 | 0.601 | 0.657
CNC(=O)c1cc(Oc2ccc(NC(=O)Nc3ccc(Cl)c(C(F)(F)F)c3)c(F)c2)ccn1 [Regorafenib (BAY 73-4506)] | 1.82 | 2.6 | 1.66 | 1.6 | 1.42 | 1.63
CC(C(=O)O)c1ccc(CC2CCCC2=O)cc1 (centres undefined) [Loxoprofen] | 1.12 | 0.954 | 0.808 | 1.12 | 0.384 | 0.794
Cc1c(-c2cnccn2)ssc1=S [Oltipraz] | 1.13 | 0.941 | 0.666 | 0.877 | 1.11 | 1.3
COc1cc(OC)c(/C=C/S(=O)(=O)Cc2ccc(OC)c(NCC(=O)O)c2)c(OC)c1 | 2.84 | 2.83 | 4.64 | 3.03 | 3.6 | 2.72
CC1(C)C2CCC1(C)C(O)C2 (centres undefined) [Borneol] | 1.17 | 0.812 | 1.16 | 0.792 | 0.614 | 1.08
COc1ccc2cc3[n+](cc2c1OC)CCc1cc2c(cc1-3)OCO2 [Berberine HCl] | 0.872 | 1.5 | 0.626 | 0.96 | 1.8 | 0.946
CSCC[C@H](N)C(=O)O [L-methionine] | 1.08 | 0.829 | 1.25 | 0.928 | 0.685 | 1.71
OCC(CO)N[C@H]1C[C@](O)(CO)[C@@H](O)[C@H](O)[C@H]1O [Voglibose] | 0.92 | 0.919 | 0.846 | 0.977 | 1.06 | 1.34
COc1ccccc1N1CCN(CCCNc2cc(=O)n(C)c(=O)n2C)CC1 [Urapidil HCl] | 1.39 | 0.9 | 0.94 | 0.778 | 0.34 | 0.898
N=C(N)c1ccc(N=NNc2ccc(C(=N)N)cc2)cc1 [Diminazene Aceturate] | 1.25 | 1.11 | 1.1 | 0.72 | 2.06 | 0.868
O=C(O[C@@H]1Cc2c(O)cc(O)cc2O[C@@H]1c1ccc(O)c(O)c1)c1cc(O)c(O)c(O)c1 [(-)-Epicatechin gallate] | 1.61 | 0.725 | 1.16 | 1.3 | 0.724 | 0.782
C=C1/C(=C\C=C2/CCC[C@]3(C)[C@@H]([C@H](C)/C=C/[C@H](C)C(C)C)CC[C@@H]23)C[C@@H](O)C[C@@H]1O [Doxercalciferol] | 2.73 | 1.49 | 6.05 | 1.9 | 2.03 | 1.73
CN(C)C[C@@H]1CCn2cc(c3ccccc32)C2=C(C(=O)NC2=O)c2cn(c3ccccc23)CCO1 | 3.81 | 3.95 | 4.1 | 3.89 | 3.22 | 4.42
Nc1ncccc1-c1nc2ccc(-c3ccccc3)nc2n1-c1ccc(C2(N)CCC2)cc1 [Miransertib (ARQ 092) HCl] | 4.75 | 4.1 | 2.87 | 4.17 | 4.52 | 3.46
CCC(c1ccccc1)c1c(O)c2ccccc2oc1=O (centres undefined) [Phenprocoumon] | 0.851 | 1.11 | 0.728 | 1.04 | 0.975 | 0.957
CCN(CC)CCCC(C)Nc1c2ccc(Cl)cc2nc2ccc(OC)cc12 (centres undefined) [Quinacrine 2HCl] | 3.59 | 4.6 | 2.81 | 5.56 | 4.32 | 3.92
C[C@@](Cc1ccc(O)c(O)c1)(NN)C(=O)O [Carbidopa] | 1.38 | 1.06 | 0.985 | 1.1 | 0.878 | 1.05
C=CC(=O)N1CCC(CNc2ncnc(N)c2-c2ccc(Oc3ccccc3)cc2)CC1 [Evobrutinib] | 0.935 | 0.683 | 2.24 | 0.97 | 0.714 | 0.874
CCOC(=O)C1=C(N)Oc2ccc(Br)cc2C1C(C#N)C(=O)OCC (centres undefined) | 0.871 | 1.18 | 1.12 | 1.03 | 1.03 | 0.791
CC(C)OC(=O)C(C)(C)Oc1ccc(C(=O)c2ccc(Cl)cc2)cc1 [Fenofibrate] | 1.18 | 0.803 | 0.9 | 1.1 | 1.75 | 1.73

Structure (SMILES) | Euclidean distance (786-O) | Euclidean distance (A549) | Euclidean distance (DU145) | Euclidean distance (FB) | Euclidean distance (HEPG2) | Euclidean distance (OVCAR4)
NC(=O)c1ncn([C@@H]2O[C@H](CO)[C@@H](O)[C@H]2O)n1 [Ribavirin] | 0.706 | 0.843 | 0.599 | 0.808 | 0.875 | 0.963
CC(C)(C)NC(=O)[C@@H]1CN(Cc2cccnc2)CCN1C[C@@H](O)C[C@@H](Cc1ccccc1)C(=O)N[C@H]1c2ccccc2C[C@H]1O [Indinavir Sulfate] | 0.896 | 0.551 | 0.801 | 0.953 | 0.739 | 1.27
CN(C)c1cccc(-c2c3c(=O)n(-c4ccccc4Cl)[nH]c3cc(=O)n2C)c1 | 1.01 | 1.99 | 1.08 | 0.844 | 0.852 | 1.39
CCN(CC)CCNC(=O)c1c(C)[nH]c(/C=C2\C(=O)Nc3ccc(-c4csc(-c5ccccc5)n4)cc32)c1C [Amcasertib (BBI503)] | 5.91 | 5.2 | 7.77 | 5.61 | 2.05 | 2.89
CC(=O)OC1CC2CCC1(C)C2(C)C (centres undefined) [Bornyl acetate] | 1.09 | 0.894 | 1.24 | 1.11 | 0.74 | 1.29
OC(Cn1cncn1)(Cn1cncn1)c1ccc(F)cc1F [Fluconazole] | 1.5 | 1.3 | 1.41 | 1.35 | 0.443 | 1.44
CC[N+](CC)(CC)CC [Tetraethylammonium bromide] | 1.58 | 0.816 | 0.857 | 0.968 | 1.11 | 0.715
CCN(CCCCOC(=O)c1ccc(OC)c(OC)c1)C(C)Cc1ccc(OC)cc1 (centres undefined) [Mebeverine Hydrochloride] | 0.875 | 1.21 | 1.06 | 1.29 | 0.855 | 1.91
CC(CN1c2ccccc2Sc2ccccc21)N(C)C (centres undefined) [Promethazine HCl] | 0.72 | 0.962 | 1.47 | 1.72 | 0.856 | 1.1
CO[C@@H](C)Cn1c(=O)n(C)c2cnc3ccc(-c4cncc(C(C)(C)O)c4)cc3c21 | 3.52 | 4.06 | 2.18 | 4.79 | 2.61 | 3.29
CC(/C=C1\SC(=S)N(CC(=O)O)C1=O)=C\c1ccccc1 [Epalrestat] | 1.29 | 1.2 | 0.915 | 1.45 | 0.723 | 0.848
NC(=O)c1ccccc1O [Salicylamide] | 1.39 | 1.58 | 1.56 | 1.4 | 0.71 | 2.3
CC(C)N(CCCCOCC(=O)NS(C)(=O)=O)c1cnc(-c2ccccc2)c(-c2ccccc2)n1 [Selexipag] | 0.931 | 1.04 | 0.729 | 1.31 | 0.663 | 1.65
C=C1[C@H](CO)[C@@H](O)C[C@@H]1n1cnc2c(=O)[nH]c(N)nc21 [Entecavir] | 1.46 | 1.16 | 1.05 | 1.14 | 1.35 | 1.15
Cc1ccc(-c2ncc(Cl)cc2-c2ccc(S(C)(=O)=O)cc2)cn1 [Etoricoxib] | 0.705 | 0.64 | 0.802 | 1.09 | 0.559 | 0.802
O=C(O)c1ccccc1OP(=O)(O)O [Fosfosal] | 0.982 | 0.849 | 0.86 | 0.671 | 0.711 | 1.11
C=CC(=O)Nc1cc(Nc2nccc(-n3cc(CN(C)C)c(-c4ccccc4)n3)n2)c(OC)cc1N1CCOCC1 | 0.904 | 1.76 | 1.79 | 1.2 | 1.27 | 2.16
Cc1nccn1CC1CCc2c(c3ccccc3n2C)C1=O (centres undefined) [Ondansetron Hydrochloride Dihydrate] | 1.23 | 0.687 | 0.998 | 1.01 | 1.39 | 1.43
CN1CCN(S(=O)(=O)c2ccc(-c3cnc(N)c(C(=O)Nc4cccnc4)n3)cc2)CC1 | 3.21 | 3.47 | 1.43 | 1.66 | 1.34 | 3.18
CCCCCCCCN=c1ccn(CCCCCCCCCCn2ccc(=NCCCCCCCC)cc2)cc1 [Octenidine Dihydrochloride] | 6.46 | 4.73 | 6.38 | 6.45 | 4.62 | 6.71
N[C@H](CO)C(=O)O [(R)-Serine] | 1.31 | 1.48 | 0.909 | 0.797 | 0.786 | 1.43
CNC(=O)c1ccc2cc([C@@]3(O)CCn4cncc43)ccc2c1 [TAK-700 (Orteronel)] | 0.951 | 0.683 | 0.67 | 1.1 | 1.1 | 0.845
CC(C)(C)C(=O)C(Oc1ccc(Cl)cc1)n1ccnc1 (centres undefined) [Climbazole] | 0.898 | 0.838 | 0.641 | 1.02 | 0.579 | 1.29
Cc1c(C(=O)N2CCOc3ccc(-c4ccc(N)nc4)cc3C2)ccc(S(C)(=O)=O)c1F | 2.49 | 2.65 | 1.99 | 3.46 | 2.59 | 3.43
